Results on four compounds are retold here after PubChem BioAssay (EPA / NIEHS).

Results filed as inconclusive are left out. Activity calls are given as the source filed them. How the source made its calls: active means hit-call score of the fitted dose curve at least 0.9, where 1 is the maximum; inconclusive means response in the unintended direction; inactive means score below 0.9.

Nuclear receptor subfamily 1 group I member 2 (Homo sapiens), sequence (O75469 whole entry, looked up): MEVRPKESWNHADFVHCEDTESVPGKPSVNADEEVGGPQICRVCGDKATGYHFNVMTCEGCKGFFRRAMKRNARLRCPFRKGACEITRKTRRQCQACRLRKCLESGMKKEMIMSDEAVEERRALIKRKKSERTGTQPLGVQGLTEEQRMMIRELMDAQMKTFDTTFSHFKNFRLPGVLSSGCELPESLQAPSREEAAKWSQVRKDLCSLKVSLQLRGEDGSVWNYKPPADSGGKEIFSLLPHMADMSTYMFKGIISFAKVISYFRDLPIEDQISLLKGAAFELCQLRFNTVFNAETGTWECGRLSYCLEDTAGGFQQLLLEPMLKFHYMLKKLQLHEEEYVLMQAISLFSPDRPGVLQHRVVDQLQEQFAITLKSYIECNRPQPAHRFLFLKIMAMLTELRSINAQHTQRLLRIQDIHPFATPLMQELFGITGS

This assay concerns the target Nuclear receptor subfamily 1 group I member 2 (Homo sapiens) (UniProt O75469). Description: NVS_NR_hPXR: NovaScreen (NVS) Nuclear Receptor Binding Assay for human Pregnane X Receptor (PXR) (AID 2283365).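 Further: a drop in FRET signal versus DMSO baseline means the compound binds.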 The method, boiled down:
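Cell-free TR-FRET binding assay with extracted human PXR protein, read 2 h after dosing. Primary screen run in duplicate at 25 uM, actives followed in concentration series; loss of signal fitted against DMSO baseline.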
`Clc1ccc(C(c2ccccc2Cl)C(Cl)(Cl)Cl)cc1` (centres undefined): the compound was classed as inactive.

Take `O=C(O)C(F)(F)C(F)(F)C(F)(F)C(F)(F)C(F)(F)C(F)(F)C(F)(F)C(F)(F)C(F)(F)F`: the AC50 is 25 µM (active).

As for `OCC(O)CO`, the half-maximal activity concentration (AC50) is 5.1 µM (active).

As for `CC1=C2C[C@H]3[C@@H](CC=C4C[C@@H](O)CC[C@@]43C)[C@@H]2CC[C@]12O[C@@H]1C[C@H](C)CN[C@H]1[C@H]2C`, the result was inactive.

For orientation: AC50 means the concentration at which the activity in the assay is half-maximal.
